# D2 PAM-1: positive allosteric modulators of human D2 dopamine receptor; potentiation, % at 10 µM; HEK293 T-REx D2, calcium flux, EC20 dopamine potentiation; 340,000 tested, 0.34% active;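 active = potentiation over 3 SD above the plate norm, cut at about 30% in these data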; also: 0% is about no effect
# Target sequence (P14416 whole entry, looked up): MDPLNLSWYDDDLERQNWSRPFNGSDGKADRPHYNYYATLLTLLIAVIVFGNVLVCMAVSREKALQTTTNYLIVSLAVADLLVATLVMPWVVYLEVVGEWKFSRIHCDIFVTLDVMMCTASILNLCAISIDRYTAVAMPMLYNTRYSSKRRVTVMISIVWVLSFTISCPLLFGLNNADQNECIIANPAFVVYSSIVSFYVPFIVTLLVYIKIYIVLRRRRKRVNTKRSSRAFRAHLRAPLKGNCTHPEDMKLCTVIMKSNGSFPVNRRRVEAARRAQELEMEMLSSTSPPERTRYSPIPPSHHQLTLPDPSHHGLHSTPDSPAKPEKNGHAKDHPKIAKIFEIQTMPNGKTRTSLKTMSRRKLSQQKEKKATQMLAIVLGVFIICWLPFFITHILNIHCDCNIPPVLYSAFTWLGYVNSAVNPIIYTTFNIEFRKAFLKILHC
#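 Calcium flux readout, no-wash dye, 1 read/s. Inducible HEK293 Trex D2 line, overnight 30 C. Compound alone 180 s (agonist flags), then EC20 dopamine, another 180 s to score potentiation.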
# D2 ag-1: D2 dopamine receptor (human) agonism; P14416; HEK293 T-REx D2 cells, calcium flux agonist mode; activation, % at 2 µM; 340,000 tested, 0.53% active;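 active = activation over 3 SD above normal in the single-dose calcium agonist read, cut at about 30% in these data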; also: 0% is about no effect
#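 Agonism is scored from calcium flux in a force-coupled, inducible HEK293 cell line expressing D2, read kinetically for 180 s after compound addition against dopamine controls.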
# D2 antagonist: antagonizes the human D2 dopamine receptor | HEK293 TREx D2 cells, calcium flux, dopamine EC80 | 340,000 tested, 2% active | P14416 | inhibition, % at 10 µM; in the data active = inhibition above about 30%; inactive = below that, where a call was filed; also: 0% is about no effect
#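 Measurement of antagonist activity uses fluorescent calcium dye in inducible HEK293 T-REx D2 cells: 10 s baseline, compound addition with 180 s read, EC80 dopamine addition with a further 180 s read.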
# D2 ag-2: activates the human D2 dopamine receptor; activation, % (no concentration beside the values); DiscoveRx PathHunter D2 beta-arrestin, luminescence, 90 min; 100% = 57 uM dopamine signal; 360,000 tested, 0.084% active; P14416; in the data active = activation above about 40%; inconclusive = between about 15% and that limit
#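 Agonist mode: compounds alone added to overnight-plated D2 PathHunter cells for 90 min at 37 C, with 57 uM final dopamine (EC100) defining full response. Beta-arrestin recruitment detected by chemiluminescent reagent, read after 1 h at ambient temperature.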
# D2 PAM-2: human D2 receptor positive allosteric modulation; DiscoveRx D2 beta-arrestin cells, luminescence, 90 min; 100% = 57 uM dopamine signal; potentiation, % (test concentration not listed); 360,000 tested, 0.23% active; in the data active = potentiation above about 50%; inconclusive = mostly about 30% to 49%
#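 D2 cells co-treated with compound plus 50 nM dopamine (EC20) for 90 min at 37 deg C to detect potentiation. Beta-arrestin recruitment was read as enzyme-fragment luminescence after 1 h at ambient temperature. Full response was set by 57 uM dopamine.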
# The depositor's hits bear a star; u = inconclusive; x = not tested or not shown. Rows were chosen to be rich in hits. Some 2.4% of all compounds tested hit in one or more screens of this group.
SMILES,D2 PAM-1,D2 ag-1,D2 antagonist,D2 ag-2,D2 PAM-2
COc1cccc(-c2ccc(-c3noc(-c4ccccc4F)n3)c(OC)n2)c1,-22,1,40*,-3,-13
COc1ccc(/C=N/NC(=O)c2c(C)nnn2-c2nonc2N)cc1OC,1,0,8,-1,-3
COc1ccc(-c2nc3ccc([N+](=O)[O-])cc3[nH]2)cc1,5,1,1,3,17
CCc1noc(C)c1C(=O)NNC(=O)c1ccc(Br)cc1,-2,0,37*,-6,-2
O=C(Cn1c(=O)c2cccn2c2ccc(F)cc21)NCc1cccc(Cl)c1,-9,2,x,x,x
CCC(=O)N1c2ccc(S(=O)(=O)NC3CCCCC3)cc2CC1C (stereo unspecified),-15,0,9,0,-7
COc1ccc(Cl)cc1NS(=O)(=O)c1ccc2c(c1)NC(=O)CC(=O)N2,x,0,x,x,x
Cc1c(Cl)cccc1NC(=O)CC1NCCNC1=O (stereo unspecified),8,0,34*,-2,-12
CC(=O)Nc1cccc(C(=O)OCC(=O)c2ccccc2Cl)c1,-2,2,41*,-3,5
CCC(=O)Nc1ccccc1Nc1cc(C#N)c(C#N)cc1[N+](=O)[O-],-3,-1,8,10,74*
Cc1ccc(S(=O)(=O)N2CCN(C(=O)C(C)Cn3nc(C)c(C)c3C)CC2)cc1 (stereo unspecified),-7,1,11,-1,2
CCC(=O)NNc1nc2c(F)cc(F)cc2s1,5,1,40*,1,1
C=CCNCCCCOc1ccc(OCc2ccccc2)cc1,16,2,26,-5,-18
CCOc1ccc(OCCn2nnc3ccccc3c2=O)cc1,52*,-1,7,4,-5
Cc1cccc(C(=O)Nc2ccc(C(=O)N/N=C/c3ccc4c(c3)OCO4)cc2)c1,-12,-1,-14,-1,-5
Cc1sc2nc(SCc3nc(-c4ccccc4)no3)n(-c3ccccc3)c(=O)c2c1C,34*,0,9,-3,5
COc1ccc(NC(=O)c2cc(S(=O)(=O)N3CCOCC3)cn2C)c(OC)c1,-7,1,41*,2,-2
Cc1cccc(OCCOCCn2c(-c3ccc(Cl)cc3)nc3ccccc3c2=O)c1C,14,1,x,x,x
COc1ccccc1NC(=O)CSc1nc2ccccc2nc1N1CC(C)OC(C)C1 (stereo unspecified),-8,0,-2,-3,-1
N/C(Cc1ccccc1)=N\OC(=O)c1cccc2ccccc12,-5,37*,-35,9,u
COc1ccccc1N1CCN(CC(O)c2ccc3cc[nH]c3c2)CC1 (stereo unspecified),-27,37*,60*,2,-8
COCc1nc(-c2ccc(-c3ccccc3)nc2OC)no1,5,0,42*,-1,-4
COc1cc(C)c(CN2CCC(Cc3ccccc3)CC2)cc1C,-19,x,x,-5,-7
COc1cc2cc(C(c3nnnn3C3CCCC3)N3CCc4ccccc43)c(=O)[nH]c2cc1OC (stereo unspecified),4,0,-2,2,-4
NC(Cc1ccc(Cl)cc1)c1csc(NC(=O)Nc2ccccc2-c2ccccc2)n1 (stereo unspecified),x,x,x,u,7
SMILES,D2 PAM-1,D2 ag-1,D2 antagonist,D2 ag-2,D2 PAM-2
CCOC(=O)C1(C)CCCN(C(=O)c2ccccc2OC(F)(F)F)C1 (stereo unspecified),x,x,x,-3,1
CC1CCC(NS(=O)(=O)c2ccc(Cl)nc2)CC1 (stereo unspecified),0,0,-9,8,-6
CC1CCCCN1CCCNC(=O)Cn1ncc2c3ccccc3n(Cc3ccccc3F)c2c1=O (stereo unspecified),-4,-1,x,x,x
CC(=O)N1CCN(c2ccc(S(=O)(=O)N3CCCCC3)cn2)CC1,3,1,38*,0,8
COc1ccc(CCNC(=O)CCNC(=O)c2ccc(Br)cc2)cc1OC,-9,35*,-8,0,-2
CN1/C(=C\C=C(/C#N)C(=O)Nc2ccc(Cl)cc2)C(C)(C)c2ccccc21,-20,40*,9,-2,-16
CN(Cc1nc(-c2cccc(Cl)c2)no1)C1CCOCC1,7,0,47*,1,-10
N/C(=N\OC(=O)c1ccc2ccccc2c1)c1cccc([N+](=O)[O-])c1,9,0,-5,u,108*
Cc1cc2nc(-c3cccc(NC(=O)c4cccc5ccccc45)c3)oc2cc1C,-8,0,x,x,x
CCCn1c(N)c(N(CCOC)C(=O)c2ccccc2)c(=O)[nH]c1=O,-11,1,55*,-1,-1
Cc1ccc2nc(SCC(=O)NCC3CCCO3)c(C#N)cc2c1 (stereo unspecified),-12,-1,41*,0,4
O=c1[nH]c(NCCCO)nc2c1C1(CCCC1)Cc1ccccc1-2,-11,1,17,1,-19
CCOC(=O)c1c(C)[nH]c(C)c1S(=O)(=O)N(C)CC(=O)Nc1cccc(C(F)(F)F)c1,2,0,x,x,x
CCOC(=O)c1c(C)n(-c2ccc(C)cc2)c2c(CC(C)=O)c(Br)c(OC)c(O)c12,3,0,-5,-1,-4
O=C(COC(=O)Cn1nc(-c2ccccc2)oc1=O)Nc1ccc(F)cc1,4,-1,3,7,65*
Cc1cccc(C)c1OCC(=O)N/N=C/c1cc2c(cc1[N+](=O)[O-])OCO2,-8,-3,30*,0,1
Cn1cccc1CNCc1ccccc1Cl,-18,50*,2,-4,-10
CCOc1ccc(-n2nc(CO)c(C(=O)NCc3cccc(OC)c3)n2)cc1,-22,-1,x,x,x
CC(C)c1ccc(/C=C(\NC(=O)c2ccccc2)C(=O)NCCN2CCOCC2)cc1,-9,-1,-5,x,x
COc1ccc2ccccc2c1-c1sc(Nc2ccccc2)n[n+]1-c1ccc(F)cc1,-8,1,32*,-6,-31
O=S(=O)(Cc1ccccc1)Nn1cnnc1,7,0,31*,-1,-4
CCOC(=O)C(=CNCC(=O)OC)C(=O)OCC,2,-1,36*,1,4
CCC(=O)Nc1ccccc1-c1nc2ccccc2n(C(C)C(=O)Nc2ccc(OC)cc2)c1=O (stereo unspecified),-22,0,x,x,x
Nc1cc(N)cc(-c2nc3ccccc3[nH]2)c1,3,-1,27,6,53*

# Screening results from PubChem.
